According to publication PMC9911399, “Two distinct binding modes provide the RNA-binding protein RbFox with extraordinary sequence specificity”:
Substitutions are numbered along the chain they refer to; changes in the protein carry UniProt numbers. The full ranking holds about 16,000 sequences; the median of “ka relative to ugcaugu” is about 0.096, and the highest 2% start at about 0.35. This is one part of a sample in which the highest values are shown more often than they occur.

T1: RBFOX1 RRM RbFoxmut (Fox-RRM*) (Homo sapiens, UniProt Q9NWB1 109-208, R118D;E147R;N151S;E152T)
T1 sequence: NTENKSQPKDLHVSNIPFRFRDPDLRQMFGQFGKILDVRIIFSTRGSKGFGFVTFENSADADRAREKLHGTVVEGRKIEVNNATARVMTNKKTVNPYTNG

B1: UAUCAAU (DNA:RNA)
RNA: GGGAGACCGGAAUUCAGAUUGUCCUAUCAAUUUAAAUCCCGUCGUAGCCACCA
DNA 1: CAATCTGAATTCCGGTCTCCC
DNA 2: TGGTGGCTACGACGGGATT
B2: CCACUGA (DNA:RNA)
RNA: B1 RNA with U25C, A26C, U27A, A29U, A30G, U31A
DNA 1: CAATCTGAATTCCGGTCTCCC
DNA 2: TGGTGGCTACGACGGGATT
B3: UCUUCCC (DNA:RNA)
RNA: B1 RNA with A26C, C28U, A29C, A30C, U31C
DNA 1: CAATCTGAATTCCGGTCTCCC
DNA 2: TGGTGGCTACGACGGGATT
B4: UUAUACA (DNA:RNA)
RNA: B1 RNA with A26U, U27A, C28U, A30C, U31A
DNA 1: CAATCTGAATTCCGGTCTCCC
DNA 2: TGGTGGCTACGACGGGATT
B5: CAUUUCC (DNA:RNA)
RNA: B1 RNA with U25C, C28U, A29U, A30C, U31C
DNA 1: CAATCTGAATTCCGGTCTCCC
DNA 2: TGGTGGCTACGACGGGATT
B6: UAUGUCC (DNA:RNA)
RNA: B1 RNA with C28G, A29U, A30C, U31C
DNA 1: CAATCTGAATTCCGGTCTCCC
DNA 2: TGGTGGCTACGACGGGATT
B7: GUAUGUG (DNA:RNA)
RNA: GGGAGACCGGAAUUCAGAUUGUCCGUAUGUGUUAAAUCCCGUCGUAGCCACCA
DNA 1: CAATCTGAATTCCGGTCTCCC
DNA 2: TGGTGGCTACGACGGGATT
B8: GGAUGUC (DNA:RNA)
RNA: B7 RNA with U26G, G31C
DNA 1: CAATCTGAATTCCGGTCTCCC
DNA 2: TGGTGGCTACGACGGGATT
B9: UUAUGUA (DNA:RNA)
RNA: B7 RNA with G25U, G31A
DNA 1: CAATCTGAATTCCGGTCTCCC
DNA 2: TGGTGGCTACGACGGGATT
B10: GGAGAUG (DNA:RNA)
RNA: B7 RNA with U26G, U28G, G29A
DNA 1: CAATCTGAATTCCGGTCTCCC
DNA 2: TGGTGGCTACGACGGGATT
B11: CUAUGUG (DNA:RNA)
RNA: B7 RNA with G25C
DNA 1: CAATCTGAATTCCGGTCTCCC
DNA 2: TGGTGGCTACGACGGGATT
B12: GGAUGUG (DNA:RNA)
RNA: B7 RNA with U26G
DNA 1: CAATCTGAATTCCGGTCTCCC
DNA 2: TGGTGGCTACGACGGGATT
B13: UUGUAUG (DNA:RNA)
RNA: B7 RNA with G25U, A27G, G29A
DNA 1: CAATCTGAATTCCGGTCTCCC
DNA 2: TGGTGGCTACGACGGGATT
B14: CGUUGUG (DNA:RNA)
RNA: B7 RNA with G25C, U26G, A27U
DNA 1: CAATCTGAATTCCGGTCTCCC
DNA 2: TGGTGGCTACGACGGGATT
B15: CGUGUCG (DNA:RNA)
RNA: B7 RNA with G25C, U26G, A27U, U28G, G29U, U30C
DNA 1: CAATCTGAATTCCGGTCTCCC
DNA 2: TGGTGGCTACGACGGGATT
B16: GUGUAUG (DNA:RNA)
RNA: B7 RNA with A27G, G29A
DNA 1: CAATCTGAATTCCGGTCTCCC
DNA 2: TGGTGGCTACGACGGGATT
B17: GUGUCCG (DNA:RNA)
RNA: B7 RNA with A27G, G29C, U30C
DNA 1: CAATCTGAATTCCGGTCTCCC
DNA 2: TGGTGGCTACGACGGGATT
B18: ACUCCUU (DNA:RNA)
RNA: B1 RNA with U25A, A26C, A29C, A30U
DNA 1: CAATCTGAATTCCGGTCTCCC
DNA 2: TGGTGGCTACGACGGGATT
B19: UUGUUCC (DNA:RNA)
RNA: B7 RNA with G25U, A27G, G29U, U30C, G31C
DNA 1: CAATCTGAATTCCGGTCTCCC
DNA 2: TGGTGGCTACGACGGGATT
B20: AAAUGUA (DNA:RNA)
RNA: B7 RNA with G25A, U26A, G31A
DNA 1: CAATCTGAATTCCGGTCTCCC
DNA 2: TGGTGGCTACGACGGGATT

These binders were tested against T1, RBFOX1 RRM RbFoxmut (Fox-RRM*) (assay: EMSA; HiTS-Eq, 1 nM pool, 10 min; buffer printed only for the single-RNA assays: 10 mM Tris pH 7.5, 150 mM NaCl, 3.4 mM EDTA, 0.001% NP-40, 30 C). Conditions: tags: His6 N-terminal (pET28a); label: 5' 32P.
Method in brief: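 Purified RbFox RRM, wild type or mutant, was incubated for 10 min in 50 µL with 1 nM of a 5′-radiolabelled RNA pool carrying 7 randomized nucleotides, whose flanks were annealed to DNA oligonucleotides, over a series of increasing protein concentrations. Unbound RNA was resolved on 8% native PAGE, cut out, reverse-transcribed, barcoded by PCR and sequenced on an Illumina HiSeq 2500. Relative association constants were derived from changes in read counts for each RNA species versus the control reaction and normalised to the cognate motif.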
With B1 the binding signal was 0.0491 KA relative to UGCAUGU. With B2 the binding signal was 0.123 KA relative to UGCAUGU. With B3 the binding signal was 0.0652 KA relative to UGCAUGU. B4 was tested, and the binding signal was 0.0696 KA relative to UGCAUGU. In the case of B5, the binding signal is reported as 0.0842 KA relative to UGCAUGU. B6 was tested, and the binding signal was 0.107 KA relative to UGCAUGU. In the case of B7, the binding signal is reported as 0.787 KA relative to UGCAUGU. B8 was tested, and the binding signal was 0.295 KA relative to UGCAUGU. In the case of B9, the binding signal is reported as 0.19 KA relative to UGCAUGU. B10 was tested, and the binding signal was 0.312 KA relative to UGCAUGU. For B11, the binding signal was 0.134 KA relative to UGCAUGU. B12 was tested, and the binding signal was 0.451 KA relative to UGCAUGU. With B13 the binding signal was 1.24 KA relative to UGCAUGU. For B14, the binding signal was 0.17 KA relative to UGCAUGU. With B15 the binding signal was 0.126 KA relative to UGCAUGU. For B16, the binding signal was 1.38 KA relative to UGCAUGU. For B17, the binding signal was 0.216 KA relative to UGCAUGU. B18 was tested, and the binding signal was 0.0436 KA relative to UGCAUGU. B19 was tested, and the binding signal was 0.104 KA relative to UGCAUGU. B20 was tested, and the binding signal was 0.166 KA relative to UGCAUGU.
